Bioassay records from PubChem BioAssay.
Compounds with a hit are over-represented: about 4% of the library has one in this group of screens.
Rv3671c inh – inhibitors of M. tuberculosis serine protease Rv3671c | P9WHR9 | inhibition, % at 5.96 µM | AID 2606 | hit rate 0.048% among 320,000; in the data active = inhibition above about 38%;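 also: extracellular domain of Rv3671c used as enzyme; 0% = enzyme with DMSO and 100% = no enzyme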
Target sequence (P9WHR9 whole entry, looked up, the tested form may be a part): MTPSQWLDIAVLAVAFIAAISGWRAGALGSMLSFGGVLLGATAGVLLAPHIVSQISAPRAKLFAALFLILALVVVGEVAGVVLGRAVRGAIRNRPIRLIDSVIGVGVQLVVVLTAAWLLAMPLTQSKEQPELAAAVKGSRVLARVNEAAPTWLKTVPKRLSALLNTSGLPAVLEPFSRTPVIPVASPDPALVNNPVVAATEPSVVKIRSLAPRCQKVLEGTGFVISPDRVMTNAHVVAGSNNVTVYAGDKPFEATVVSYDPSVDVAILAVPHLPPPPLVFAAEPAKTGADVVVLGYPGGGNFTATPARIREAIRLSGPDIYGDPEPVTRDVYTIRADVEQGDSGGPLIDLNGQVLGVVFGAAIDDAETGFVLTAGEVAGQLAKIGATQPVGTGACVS
RecA splice inh – blocks M. tuberculosis RecA intein splicing; P9WHJ3; cell-free RecA intein splicing, fluorescence; inhibition, % (concentration not given with the values); hit rate 0.75% among 290,000; in the data active = inhibition above about 30%;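 also: 0% = vehicle wells and 100% = reference inhibitor control wells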
FBA Mtb inh – Mtb fructose-bisphosphate aldolase inhibition | P9WQA3 | purified M. tuberculosis FBA, fluorescence read-out | inhibition, % at 1 µM | hit rate 2.3% among 360,000 | AID 588726; in the data active = inhibition above about 27%;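 also: 0% = vehicle and 100% = reference inhibitor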
Mtb betalactam – beta-lactam sensitization of Mtb H37Rv; M. tuberculosis H37Rv growth with meropenem, percent inhibition; inhibition, % at 25 µM; hit rate 0.27% among 330,000; AID 434955; call rule not given here;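 also: growth measured after seven days incubation then overnight dye step; 0% = bacteria only wells and 100% = bacteria with antibiotic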
UGM FP inh – blocks M. tuberculosis UGM enzyme; hit rate 0.06% among 320,000; P9WIQ1; purified UGM, fluorescence polarization probe displacement; inhibition, % at 10 µM; AID 504406; in the data active = inhibition above about 10%, passing the limit was not always enough
GDH-TPI inh – GDH-TPI coupled enzyme inhibition counter-screen | GDH-TPI coupled enzyme counterscreen, NADH absorbance | inhibition, % at 4.8 µM | hit rate 1.2% among 360,000; in the data active = inhibition above about 30%;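 also: 0% = DMSO wells and 100% = wells lacking the enzyme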
Active calls of the source: *.

Screening CCc1cc(C(=O)Cc2ccc(F)cc2)c(O)cc1O returned Rv3671c inh -13, RecA splice inh 6, FBA Mtb inh 4, Mtb betalactam 13, UGM FP inh -2 and GDH-TPI inh 27.
For O=C(Nc1ccc2ncccc2c1)c1cccc(Br)c1 the results were Rv3671c inh -5, RecA splice inh -3, FBA Mtb inh 0, Mtb betalactam 0, UGM FP inh 0 and GDH-TPI inh -2.
Cc1ccc2nc3c(c(N)c2c1)CCN3C was read as Rv3671c inh 3, RecA splice inh -2, FBA Mtb inh 25, Mtb betalactam -1, UGM FP inh 1 and GDH-TPI inh -9.
For CCCc1cc(=O)oc2cc(OCc3ccc(C(=O)O)cc3)ccc12 the results were Rv3671c inh -1, RecA splice inh -4, FBA Mtb inh 48*, Mtb betalactam 1, UGM FP inh 7 and GDH-TPI inh 13.
`O=C(O)c1cccc(-c2ccc(/C=N/NC(=O)c3cccnc3)o2)c1` gave Rv3671c inh -2, RecA splice inh -5, FBA Mtb inh 23, Mtb betalactam 6, UGM FP inh 6 and GDH-TPI inh 57*.
`N#Cc1cnn2ccc(-c3ccc4c(c3)CCC4)nc12` gave Rv3671c inh 11, RecA splice inh -2, FBA Mtb inh 141*, Mtb betalactam -2, UGM FP inh -1 and GDH-TPI inh 13.
`CCOC(=O)/C=C1/SCC(=O)N1CCOc1cccc(Br)c1` gave FBA Mtb inh 3 and GDH-TPI inh 6.
`COc1ccc2nc(-c3ccccc3)[nH]c2c1` gave Rv3671c inh -2, RecA splice inh -2, FBA Mtb inh 150*, Mtb betalactam -5, UGM FP inh -2 and GDH-TPI inh 6.
`O=C(C1CCCN(S(=O)(=O)c2ccc(Br)cc2)C1)N1CCN(Cc2ccccc2)CC1` (stereo not given) gave Rv3671c inh 3, RecA splice inh 2, FBA Mtb inh 2, Mtb betalactam 46, UGM FP inh 1 and GDH-TPI inh 2.
`CN(C)N=Nc1ccc(S(=O)(=O)/N=C(\O)c2ccccc2)cc1` gave Rv3671c inh 4, RecA splice inh -1, FBA Mtb inh 1, Mtb betalactam -1, UGM FP inh -2 and GDH-TPI inh 39*.
`COc1cc(-c2ccc3oc(-c4cccc(C)c4)c(C#CC4(O)CCCCC4)c3c2)cc(OC)c1OC` gave Rv3671c inh -27, FBA Mtb inh 117*, Mtb betalactam 59, UGM FP inh 0 and GDH-TPI inh 35*.
For N#CC(C#N)=C1C=CC=CN1/C(=C\c1ccco1)C(=O)c1ccc(Br)cc1 the results were Rv3671c inh -36, FBA Mtb inh -1, Mtb betalactam -5, UGM FP inh 1 and GDH-TPI inh 37*.
O=C1c2cc(CO)cc(O)c2C(=O)c2c(O[C@@H]3OC(CO)[C@@H](O)[C@@H](O)[C@@H]3O)cccc21 (stereo not given in full) was read as Rv3671c inh -7, RecA splice inh 3, FBA Mtb inh -3, Mtb betalactam -5, UGM FP inh 0 and GDH-TPI inh 5.
`CCOc1cc(C(c2c(C)[nH][nH]c2=O)c2c(C)[nH][nH]c2=O)ccc1OS(=O)(=O)c1ccccc1` gave Rv3671c inh 3, RecA splice inh 97*, FBA Mtb inh 1, Mtb betalactam 2, UGM FP inh 3 and GDH-TPI inh -2.
COCCN(C(=O)C1CCCO1)c1c(N)n(CC(C)C)c(=O)[nH]c1=O (stereo not given) was read as Rv3671c inh 1, FBA Mtb inh 0, Mtb betalactam -4, UGM FP inh -2 and GDH-TPI inh 2.
Screening CCN(Cc1ccc(OC)c(F)c1)C(=O)C1CCCO1 (stereo not given) returned Rv3671c inh 0, RecA splice inh 0, FBA Mtb inh 2, Mtb betalactam 3, UGM FP inh -1 and GDH-TPI inh -5.
`CC1=NN(c2ccccc2)C(=O)C1=Cc1ccccc1` gave FBA Mtb inh -2 and GDH-TPI inh 1.
`Nc1ccc2c(c1)oc1ccccc12` gave Rv3671c inh 0, RecA splice inh 4, FBA Mtb inh 57*, Mtb betalactam 100, UGM FP inh 0 and GDH-TPI inh 13.
CC(=O)N1c2ccccc2NC2=C(C(=O)CC(C)(C)C2)C1c1cccn1C (stereo not given) was read as Rv3671c inh -7, RecA splice inh -1, FBA Mtb inh 1, Mtb betalactam -6, UGM FP inh 1 and GDH-TPI inh 9.
O=C(NC(NC(=S)Nc1ccc(Cl)cc1Cl)C(Cl)(Cl)Cl)c1cccc([N+](=O)[O-])c1 (stereo not given) was read as Rv3671c inh -268, RecA splice inh 37*, FBA Mtb inh -1, Mtb betalactam 74, UGM FP inh -2 and GDH-TPI inh -12.
CCCCc1cc(=O)oc2cc(C)cc(O)c12 was read as Rv3671c inh -6, RecA splice inh -1, FBA Mtb inh 0, Mtb betalactam 11, UGM FP inh -2 and GDH-TPI inh -2.
Screening CC1CCCCC1N(C)C1CCN(C(=O)CNC(=O)/C=C/c2cccc(Cl)c2)CC1 (stereo not given) returned Rv3671c inh -6, RecA splice inh 0, FBA Mtb inh 6, Mtb betalactam -3, UGM FP inh 1 and GDH-TPI inh -3.
`O=C1OCCN1C(=O)[C@H]1[C@H](c2ccc(F)cc2)C(c2cccc(Cl)c2)=NN1c1ccc(Br)cc1` gave FBA Mtb inh 97* and GDH-TPI inh 1.
Screening O=c1oc2cc(O)ccc2cc1S(=O)(=O)c1ccccc1 returned Rv3671c inh 6, RecA splice inh inactive, FBA Mtb inh active, Mtb betalactam inconclusive, UGM FP inh 1 and GDH-TPI inh 15.
For Cc1nc2ccccc2c2c1C(=O)NC2=O the results were Rv3671c inh 6, RecA splice inh 60*, Mtb betalactam -15 and UGM FP inh 0.
For Cc1ccccc1N1CCN(S(=O)(=O)c2nnc(NC(=O)c3ccco3)s2)CC1 the results were Rv3671c inh -7, RecA splice inh 3, FBA Mtb inh 2, Mtb betalactam 0, UGM FP inh -1 and GDH-TPI inh 35*.
CN(C)CCCNC(=O)/C(=C/c1ccc(-c2ccc([N+](=O)[O-])cc2)o1)NC(=O)c1ccccc1 was read as Rv3671c inh 3, RecA splice inh -1, FBA Mtb inh -4, Mtb betalactam -2, UGM FP inh -1 and GDH-TPI inh 31*.
Screening Cc1cc2ncn(/N=C/c3ccc([N+](=O)[O-])s3)c2cc1C returned Rv3671c inh 7, RecA splice inh 6, FBA Mtb inh -1, Mtb betalactam 100, UGM FP inh -8 and GDH-TPI inh 13.
CN(C)S(=O)(=O)c1cccc(NC(=O)c2c[nH]c3ccccc23)c1 was read as Rv3671c inh -28, RecA splice inh -5, FBA Mtb inh 78*, Mtb betalactam -4, UGM FP inh 1 and GDH-TPI inh -2.
`CC(C)C(=O)Nc1ccc2nn(-c3ccc(F)cc3)nc2c1` gave Rv3671c inh -5, RecA splice inh 2, FBA Mtb inh 92*, Mtb betalactam -2, UGM FP inh -2 and GDH-TPI inh 10.
